MITF act: activators of MITF-driven TRPM1 promoter reporter, primary screen, cell-based, SK-MEL-5, luciferase, single point. SK-MEL-5 TRPM1-promoter luciferase, 24 h; % of positive control, neutral wells = 0. activation, % at 12.5 µM. hit rate 0.75% among 300,000. AID 588334, 2011;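 active = mean activation of at least 80% with every replicate also reaching 80%; inconclusive = mean reaches 80% but some replicate falls short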;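 note: 0% = neutral control wells and 100% = parthenolide positive control wells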
esBAF inh: Bmi1 luciferase reporter increase in mESCs, primary screen, esBAF inhibitor project, mouse ES cells, Bmi1 luciferase knock-in, single point; 24 h; 100% = twice the neutral-well signal; reporter increase, % at 12.5 µM; hit rate 2% among 350,000; in the data active = activation above about 40%; inconclusive = no clear call, values can overlap the other calls;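 note: 0% = median of the plate's neutral control wells and 100% = double that signal; a rise in the Bmi1 reporter signal indicates esBAF inhibition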
A3G deaminase: APOBEC3G DNA deaminase inhibitors, primary screen, biochemical, fluorescence, single-stranded DNA substrate, uHTS; DNA dC->dU-editing enzyme APOBEC-3G (Homo sapiens), Q9HC16; recombinant A3G, ssDNA deamination FAM/TAMRA fluorescence; inhibition, % at 20 µM; hit rate 0.28% among 330,000; AID 493012, 2011;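 active = inhibition of at least 40% at 20 µM, with no more than 30% in the related APOBEC3A deaminase screen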;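 note: plate controls were DMSO wells with A3G for no effect and wells lacking A3G enzyme for full effect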
Target sequence (Q9HC16 whole entry, looked up): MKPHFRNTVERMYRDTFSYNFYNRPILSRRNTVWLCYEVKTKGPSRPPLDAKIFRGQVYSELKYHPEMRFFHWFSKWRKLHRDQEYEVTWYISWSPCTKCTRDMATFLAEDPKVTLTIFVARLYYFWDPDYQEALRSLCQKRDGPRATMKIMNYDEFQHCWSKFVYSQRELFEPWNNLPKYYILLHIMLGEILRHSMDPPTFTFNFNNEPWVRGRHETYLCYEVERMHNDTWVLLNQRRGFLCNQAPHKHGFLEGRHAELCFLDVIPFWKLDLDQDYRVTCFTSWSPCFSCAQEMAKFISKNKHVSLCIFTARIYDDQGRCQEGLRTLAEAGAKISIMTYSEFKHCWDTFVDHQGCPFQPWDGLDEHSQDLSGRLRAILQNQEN
Wnt bcat act: Wnt/beta-catenin pathway activators, primary screen, cell-based, plate reader, single point. Wnt/beta-catenin reporter cell assay, activator. activation, % at 9.35 µM. hit rate 1.2% among 300,000; in the data active = activation above about 30%, passing the limit was not always enough; inconclusive = no clear call, values can overlap the other calls;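 note: 0% = neutral control wells and 100% = positive control wells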
APOBEC3A inh: APOBEC3A ssDNA deaminase inhibitors, primary screen, selectivity assay for APOBEC3G inhibitor project, biochemical, FAM/TAMRA oligo cleavage fluorescence; DNA dC->dU-editing enzyme APOBEC-3A (Homo sapiens), P31941; recombinant A3A, FAM/TAMRA ssDNA deamination fluorescence; inhibition, % at 20 µM; hit rate 0.41% among 330,000; AID 493011, 2011;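 active = at least 40% inhibition at 20 µM here, with at most 30% in a related deaminase screen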;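 note: plate controls were A3A with DMSO for no effect and wells lacking A3A enzyme for full effect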
PHOSPHO1 block: PubChem AID 1565 | Phosphoethanolamine/phosphocholine phosphatase (Homo sapiens), Q8TCT1 | inhibition, % at 13.3 µM | hit rate 1.1% among 290,000 | recombinant PHOSPHO1, absorbance phosphatase assay; in the data active = inhibition above about 60%
* marks the source's active call; other numbers are inactive results; ? = inconclusive; . = no result given. Most compounds without a hit are left out; they make up all but 3.6% or so of the library.

SMILES	MITF act	esBAF inh	A3G deaminase	Wnt bcat act	APOBEC3A inh	PHOSPHO1 block
CN(C)c1cccc(C(=O)NNC(=O)CN2C(=O)C3CC=CCC3C2=O)c1 (stereo not given)	47.4	42.5*	-3.0	4.4	-0.4	.
CSC(=S)N/N=C/c1ccc(N(C)C)cc1	33.0	.	-0.8	10.1	-4.0	-13.7
CC(=O)NCCC1CCCCN1C(=O)c1cc(COc2cc(C)ccc2C)on1 (stereo not given)	?	66.3*	-4.6	22.1	-1.1	19.1
COc1ccc(OCc2ccc(C(=O)O)cc2)cc1	34.1	50.7*	-1.9	.	2.5	-17.9
CC(=O)Oc1ccc(-c2cc3ccc(OC(C)=O)cc3oc2=O)cc1	.	.	-2.7	51.1*	0.0	.
O=C(C1CCCCC1)N1CC[C@@H]2[C@H](CO)Nc3ccc(Br)cc3[C@@H]21	.	5.4	.	.	.	.
COCC#Cc1ccc2c(c1)O[C@H](CN(C)C(=O)c1ccccc1F)[C@@H](C)CN([C@H](C)CO)S2(=O)=O	.	4.5	.	.	.	.
S=c1[nH]nc(-c2ccccc2)n1Cc1ccccc1	-0.5	-3.7	31.9	-5.5	-2.6	104.8*
Cc1cccc(C(=O)Nc2ccc(C(=O)/C=C/c3cccnc3)cc2)c1	-26.5	42.3*	.	.	.	-9.3
CCn1c(-c2ccc(F)cc2)n[nH]c1=S	-2.2	-6.6	33.5	-2.0	13.5	-9.8
O=C(CCCc1ccccc1)Nc1ccccc1[N+](=O)[O-]	43.5	52.6*	-7.8	2.0	-5.9	23.9
Cc1ccc2nc(-c3cccc(S(=O)(=O)N4CCCC4)c3)cn2c1	29.1	64.2*	0.8	12.7	-2.1	15.9
CC(=O)c1ccc(N2CCN(C(=O)c3ccc(Cn4c(=S)[nH]c5ccc(N6CCOCC6)cc5c4=O)cc3)CC2)cc1	13.8	60.5*	-5.9	3.9	2.8	-63.3
C[C@H](CO)N1C[C@H](C)[C@@H](CN(C)Cc2ccncc2)OCCCC[C@H](C)Oc2ccc(NC(=O)C3CCCCC3)cc2C1=O	.	-2.9	.	.	.	.
CC(=O)NCC1(O)CCCC(C)C1 (stereo not given)	0.9	.	-3.6	40.8*	-3.4	37.4
COc1ccc(N=Nc2c(N)nn(C)c2N)cc1	54.6	44.5*	.	8.9	.	.
CN(CC1CCCCO1)C(=O)c1cc(COc2ccc(F)cc2Cl)on1 (stereo not given)	61.5	43.4*	-5.0	12.7	0.0	52.7
Cc1c(C(=O)Nc2ccc(Cl)cn2)oc2ccccc12	22.8	45.3*	-9.2	27.6	-5.0	-1.2
COc1ccc(NC(=O)N(C)C[C@@H]2Oc3ccc(NS(=O)(=O)c4ccc(C)cc4)cc3CC(=O)N([C@H](C)CO)C[C@@H]2C)cc1	.	-2.9	.	.	.	.
COCC(=O)Nc1ccc2c(c1)C(=O)N(C)C[C@@H](OC)[C@H](C)CN(C(=O)C1CCCC1)[C@@H](C)CO2	.	-2.8	.	.	.	.
O=C(Cc1cccnc1)N[C@@H]1CC[C@H](CCn2cc(Cc3ccccc3)nn2)O[C@H]1CO	.	-4.5	.	.	.	.
Cc1ccnc(NC(=O)CNC(=O)c2ccc(C)s2)c1	21.3	?	10.7	-0.8	-2.3	.
CCOC(=O)CN1C(=O)S/C(=C/c2cc(C)n(C)c2C)C1=O	87.8*	47.2*	-0.4	40.5*	2.3	.
Cc1cc(C(=O)Nc2ccon2)c(C)o1	16.9	-3.4	-6.4	-0.7	1.6	43.1
Nc1ccc(-c2cc(N)n(-c3ccccc3)n2)cc1	54.7	32.3	-6.2	.	-4.2	-8.0
CN1C(=O)c2cc(NC(=O)c3cccs3)ccc2OC[C@@H]2O[C@H](CC(=O)N3CCOCC3)CC[C@@H]21	.	-2.6	.	.	.	.
C[C@@H]1CN([C@H](C)CO)C(=O)c2ccccc2-c2ccccc2CO[C@H]1CN(C)C(=O)Cc1ccccc1	.	-3.1	.	.	.	.
COc1cccc(/C=N/n2c(=S)n(C)c3ccccc32)c1OC	.	.	-4.5	5.7	-2.7	73.3*

High-throughput results: PubChem, several laboratories
